# Results from PubChem BioAssay (Tox21).
# Inconclusive results are not listed. A number with no mark means an inactive call. Calls of active or inactive are those of the source. Unless noted, the call rests on the fitted dose curve.
# Test: qHTS assay to identify small molecule antagonists of the vitamin D receptor (VDR) signaling pathway - cell viability counter screen (AID 743225; active means well fitted cell-killing curve with a large enough effect in the repeat runs; further: nearly all actives have a fitted effect of over 50% in size)
# Conditions: VDR-bla HEK293T viability, CellTiter-Glo luminescence, 16 h; series mostly up to 61 µM; viability change, negative = cytotoxic: at the top concentration
# Summary of the method: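 Cells (VDR-UAS-bla HEK 293T) are plated, rested 4 h at 37C, dosed with compound and 3 nM final 1-alpha,25-dihydroxy vitamin D3, and incubated 16 h. Viability is taken from CellTiter-Glo luminescence in the reporter wells.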
# On the % scale 0 is the no-effect control and ±100 the full control effect; potency means the concentration at half of the fitted maximal effect.
SMILES,"viability change, negative = cytotoxic",Potency
CSc1cnc(C)cn1,1.8% [at 78.8 µM],
C=C(C)C(=O)OCC[N+](C)(C)C,4.82%,
Oc1ccc(C2(c3ccc(O)cc3)CC3CC2C2CCCC32)cc1 (configuration not stated),,33.3 µM (active)
CC(NN)c1ccccc1 (configuration not stated),2.7% [at 28.5 µM],
[Cl][Au]([Cl])[Cl],,11 µM (active)
CCCCCCCCCOC(=O)c1ccc(O)cc1,,24.2 µM (active)
Clc1ccccc1C(c1ccccc1)(c1ccccc1)n1ccnc1,3.32%,
CN1CCN(CCC(=O)N2c3ccccc3Sc3ccc(C(F)(F)F)cc32)CC1,,12 µM (active)
Nc1nc2ccccc2n1Cc1ccc(F)cc1,-29.6%,
CCCCCCCC/C=C\CCCCCCCCOCCO,,9 µM (active)
ON=C1CCCC1,-3.53% [at 78.8 µM],
O=[N+]([O-])c1cc(Cl)c(Cl)c(Cl)c1Cl,10.5%,
CC1=C(C(=O)OC(C)C)C(c2cccc([N+](=O)[O-])c2)C(C(=O)OC2CN(C(c3ccccc3)c3ccccc3)C2)=C(N)N1 (configuration not stated),,16.9 µM (active)
Nc1ccccc1O,-6.66%,
CCCCCCCCCCCCCCCCCC[N+](C)(C)Cc1ccccc1,,7.84 µM (active)
CCCCN(CCCC)C(=O)N(CCCC)CCCC,3.56%,

# Test: qHTS assay to identify small molecule agonists of the NFkB signaling pathway - cell viability counter screen (AID 1159515); further: nearly all actives have a fitted effect of over 55% in size
# Conditions: NFkB-bla ME-180 viability, CellTiter-Glo luminescence, 5 h; series mostly up to 61 µM; activity, negative = cytotoxic: at the top concentration
# Summary of the method: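 Using the same wells as the NFkB reporter read, ME-180 NFkB-bla cells given compounds for 5 hr were assessed for viability via CellTiter-Glo, with luminescence taken after a 30 min room-temperature incubation.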
SMILES,"activity, negative = cytotoxic",Potency
CSc1cnc(C)cn1,13.6% [at 78.8 µM],
CC(C)(C)NC(=O)[C@@H]1C[C@@H]2CCCC[C@@H]2CN1C[C@@H](O)[C@H](Cc1ccccc1)NC(=O)[C@H](CC(N)=O)NC(=O)c1ccc2ccccc2n1,,55.7 µM (active)
CCCCCCCCOC(=O)c1ccc(O)cc1,-10%,
C=C(C)C(=O)OCC[N+](C)(C)C,-0.508%,
Oc1cccc(-c2c3nc(c(-c4cccc(O)c4)c4ccc([nH]4)c(-c4cccc(O)c4)c4nc(c(-c5cccc(O)c5)c5ccc2[nH]5)CC4)C=C3)c1,-6.58%,
CCN(CC)CCNC(=O)c1c(C)[nH]c(/C=C2\C(=O)Nc3ccc(F)cc32)c1C,-16.7%,
Oc1ccc(C2(c3ccc(O)cc3)CC3CC2C2CCCC32)cc1 (configuration not stated),,52.8 µM (active)
CC(NN)c1ccccc1 (configuration not stated),0.0695% [at 28.5 µM],
Cc1cc2c(cc1C(F)(F)F)N(C(=O)Nc1ccc(Oc3cccnc3C)nc1)CC2,-19.6%,
CC[C@H]1O[C@]2(CC[C@@H]1C)C[C@@H]1C[C@@H](C/C=C(\C)C[C@@H](C)/C=C/C=C3\CO[C@@H]4[C@H](O)C(C)=C[C@@H](C(=O)O1)[C@]34O)O2,,24.3 µM (active)
O=C(Nc1cccc([N+](=O)[O-])c1)c1cc2ccccc2cc1O,10.3%,
[Cl][Au]([Cl])[Cl],-6.16%,
CCCCCCCCCOC(=O)c1ccc(O)cc1,,54.2 µM (active)
c1cc(C(c2ccc(OCC3CO3)cc2)c2ccc(OCC3CO3)cc2)ccc1OCC1CO1 (configuration not stated),-6.83%,
O=C1CCCCCN1SSN1CCCCCC1=O,14.9%,
Clc1ccccc1C(c1ccccc1)(c1ccccc1)n1ccnc1,-7.66%,
CN1CCN(CCC(=O)N2c3ccccc3Sc3ccc(C(F)(F)F)cc32)CC1,-14.9%,
Nc1nc2ccccc2n1Cc1ccc(F)cc1,-24.1%,

SMILES,"activity, negative = cytotoxic",Potency
CCCCCCCC/C=C\CCCCCCCCOCCO,,31.9 µM (active)
ON=C1CCCC1,9.45% [at 78.8 µM],
O=[N+]([O-])c1cc(Cl)c(Cl)c(Cl)c1Cl,-8.12%,
CCCCCCCCCCCC(=O)NCCCN(C)C,,54.9 µM (active)
CC1=C(C(=O)OC(C)C)C(c2cccc([N+](=O)[O-])c2)C(C(=O)OC2CN(C(c3ccccc3)c3ccccc3)C2)=C(N)N1 (configuration not stated),,10.7 µM (active)
Nc1ccccc1O,,38.4 µM (active)
Fc1ccc(C(c2ccc(F)cc2)N2CCN(C/C=C/c3ccccc3)CC2)cc1,-10.4%,
Nc1ccc(N)c2ccccc12,,11 µM (active)
Oc1c(Cl)cc(Cl)c2cccnc12,,0.477 µM (active)
O=c1c(-c2ccccc2)c1-c1ccccc1,-1.34%,
CC(C)(C)C1CCC(CC2=C(O)c3ccccc3C(=O)C2=O)CC1 (configuration not stated),-26.6%,
N/C(=N\N=C\c1ccc(Cl)cc1)N/N=C/c1ccc(Cl)cc1,,13.4 µM (active)
CCCCCCCCCCCCCCCCCC[N+](C)(C)Cc1ccccc1,,22.1 µM (active)
CCC(Cl)C(Cl)C(Cl)CC(Cl)C(Cl)C(C)Cl (configuration not stated),-0.776%,
CCCCN(CCCC)c1ccc(C(=O)c2ccccc2C(=O)O)c(O)c1,-14.1% [at 78.8 µM],
CC[C@@]1(O)C(=O)OCc2c1cc1n(c2=O)Cc2c-1nc1ccccc1c2/C=N/OC(C)(C)C,-27.4%,
O=C1CCCc2c1cc1ccc3cccc4ccc2c1c34,-24.3% [at 78.8 µM],
CCCCN(CCCC)C(=O)N(CCCC)CCCC,-0.0871%,

# Test: qHTS assay to identify small molecule agonists of the endoplasmic reticulum stress response signaling pathway - cell viability counter screen (AID 1159517); further: nearly all actives have a fitted effect of over 50% in size;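 on activity change, negative = cytotoxicity: HeLa cells carrying an ER stress response element beta-lactamase reporter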
# Conditions: ESRE-bla HeLa viability, CellTiter-Glo luminescence, 5 h; series mostly up to 61 µM; activity change, negative = cytotoxicity: at the top concentration
# Summary of the method: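 CellTiter-Glo was added to wells already read for beta-lactamase FRET, and luminescence was recorded 30 min later. Cells: ESRE-bla HeLa, 1,500 per well, compound exposure 5 hr at 37 C.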
SMILES,Potency,"activity change, negative = cytotoxicity"
CC(C)(C)NC(=O)[C@@H]1C[C@@H]2CCCC[C@@H]2CN1C[C@@H](O)[C@H](Cc1ccccc1)NC(=O)[C@H](CC(N)=O)NC(=O)c1ccc2ccccc2n1,49.6 µM (active),
CCCCCCCCOC(=O)c1ccc(O)cc1,54.9 µM (active),
Oc1cccc(-c2c3nc(c(-c4cccc(O)c4)c4ccc([nH]4)c(-c4cccc(O)c4)c4nc(c(-c5cccc(O)c5)c5ccc2[nH]5)CC4)C=C3)c1,,-2.08%
CCN(CC)CCNC(=O)c1c(C)[nH]c(/C=C2\C(=O)Nc3ccc(F)cc32)c1C,7.56 µM (active),
Cc1cc2c(cc1C(F)(F)F)N(C(=O)Nc1ccc(Oc3cccnc3C)nc1)CC2,,-28.3%
CC[C@H]1O[C@]2(CC[C@@H]1C)C[C@@H]1C[C@@H](C/C=C(\C)C[C@@H](C)/C=C/C=C3\CO[C@@H]4[C@H](O)C(C)=C[C@@H](C(=O)O1)[C@]34O)O2,24.3 µM (active),
O=C(Nc1cccc([N+](=O)[O-])c1)c1cc2ccccc2cc1O,,-13.4%
[Cl][Au]([Cl])[Cl],,-14.8%
CCCCCCCCCOC(=O)c1ccc(O)cc1,54.2 µM (active),
c1cc(C(c2ccc(OCC3CO3)cc2)c2ccc(OCC3CO3)cc2)ccc1OCC1CO1 (configuration not stated),,-6.04%
O=C1CCCCCN1SSN1CCCCCC1=O,,-3.72%
CN1CCN(CCC(=O)N2c3ccccc3Sc3ccc(C(F)(F)F)cc32)CC1,,-13.8%
Nc1nc2ccccc2n1Cc1ccc(F)cc1,,1.72%
CCCCCCCC/C=C\CCCCCCCCOCCO,31.9 µM (active),
ON=C1CCCC1,,1.46% [at 78.8 µM]
CCCCCCCCCCCC(=O)NCCCN(C)C,49 µM (active),
Fc1ccc(C(c2ccc(F)cc2)N2CCN(C/C=C/c3ccccc3)CC2)cc1,,-3.81%
Nc1ccc(N)c2ccccc12,0.775 µM (active),
Oc1c(Cl)cc(Cl)c2cccnc12,,0.919%
O=c1c(-c2ccccc2)c1-c1ccccc1,,-0.61%
CC(C)(C)C1CCC(CC2=C(O)c3ccccc3C(=O)C2=O)CC1 (configuration not stated),,-16.8%
N/C(=N\N=C\c1ccc(Cl)cc1)N/N=C/c1ccc(Cl)cc1,23.9 µM (active),
CCC(Cl)C(Cl)C(Cl)CC(Cl)C(Cl)C(C)Cl (configuration not stated),,-12.5%
CCCCN(CCCC)c1ccc(C(=O)c2ccccc2C(=O)O)c(O)c1,35 µM (active),
O=C1CCCc2c1cc1ccc3cccc4ccc2c1c34,,-6.51% [at 78.8 µM]
